Screening results deposited in PubChem by National Center for Advancing Translational Sciences (NCATS).
Sampled rows, rich in hits. Any-hit rate of the full collection: about 4.6%.
D1 agonist = Allosteric Agonists of the Human D1 Dopamine Receptor: qHTS; hit rate 1% among 360,000; D(1A) dopamine receptor (Homo sapiens), P21728; HEK293 T-REx D1 cells, calcium flux, agonist mode; activation, % at 2 µM; note: 0% is about no effect
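Agonism was scored from calcium flux recorded over 180 s (1 read/s) after pintool compound addition, following a 10-cycle baseline. Cells were inducible force-coupled HEK293 TREx D1, plated overnight at 30 C and loaded with no-wash calcium dye.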
D1 antagonist = Antagonist of Human D 1 Dopamine Receptor: qHTS; D(1A) dopamine receptor (Homo sapiens), P21728; activity change, negative = inhibition, % at 10 µM; AID 504652, 2011; HEK293 TREx D1 cells, calcium flux, dopamine EC80; stronger effect = lower value; hit rate 3.2% among 360,000; in the data active = activity change below about -30%; note: % is set by controls: 0 for no effect and ±100 for the full control effect
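After overnight tetracycline induction at 30 C, force-coupled D1 HEK293 cells took up a no-wash calcium dye at room temperature. Compounds were added and monitored 180 s, and the response to EC80 dopamine was then recorded.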
D1 potentiator = Potentiators of Human D1 Dopamine Receptor: qHTS. D(1A) dopamine receptor (Homo sapiens), P21728. HEK293 TREx D1 cells, calcium flux, dopamine EC20 potentiation. potentiation, % at 10 µM. hit rate 0.036% among 360,000. AID 504651, 2011; in the data active = potentiation above about 30%; note: 0% is about no effect
TRHR enhancer = qHTS for Small Molecule Agonists and Allosteric Enhancers of Human TRH Receptor: Primary Screen for Enhancers | Thyrotropin-releasing hormone receptor (Homo sapiens), P34981 | TRHR cells, fluo-8 calcium fluorescence, EC20 TRH enhancement | enhancement, % at 2 µM | hit rate 0.66% among 360,000 | AID 493056, 2011; in the data active = enhancement above about 30%; note: 0% is about no effect
Target sequence (P34981 whole entry, looked up): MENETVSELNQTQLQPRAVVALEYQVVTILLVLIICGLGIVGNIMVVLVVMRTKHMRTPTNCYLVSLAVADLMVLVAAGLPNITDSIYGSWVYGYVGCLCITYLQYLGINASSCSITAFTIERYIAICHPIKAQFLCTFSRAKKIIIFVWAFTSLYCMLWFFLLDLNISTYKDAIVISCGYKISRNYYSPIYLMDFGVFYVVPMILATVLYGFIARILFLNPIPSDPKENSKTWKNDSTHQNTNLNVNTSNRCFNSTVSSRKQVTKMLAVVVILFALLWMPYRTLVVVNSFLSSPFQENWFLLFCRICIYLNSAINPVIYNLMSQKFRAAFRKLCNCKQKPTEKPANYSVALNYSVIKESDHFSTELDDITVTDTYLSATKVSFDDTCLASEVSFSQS
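TRHR-expressing cells loaded with fluo-8 calcium dye were read kinetically (ex 480/em 530) during compound addition, then stimulated with an EC20 of TRH (10 nM final). Enhancement of the Gq-mediated intracellular calcium response was scored.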
TRHR agonist = qHTS for Small Molecule Agonists and Allosteric Enhancers of Human TRH Receptor: Primary Screen for Agonists. Thyrotropin-releasing hormone receptor (Homo sapiens), P34981. TRHR cells, calcium flux fluo-8, FDSS agonist mode. activation, % at 2 µM. hit rate 0.18% among 360,000. AID 493084, 2011; note: 0% is about no effect
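TRHR-expressing cells, plated overnight in medium with 10% serum, were loaded with fluo-8 calcium dye at room temperature. After a 10 s baseline, library compound was pin-added and calcium release was recorded kinetically (ex 480/em 530) as agonist response.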
Active calls of the source: *; . = no result shown. Cut-off read from the data, not from the text of the source, unless noted: active = activation above about 30%; inactive = the rest.

SMILES	D1 agonist	D1 antagonist	D1 potentiator	TRHR enhancer	TRHR agonist
Cc1ccc(S(=O)(=O)c2nnn3c2nc(NCc2ccc(F)cc2)c2sccc23)cc1C	5	2	-1	-5	1
CC(=O)Nc1ccc(S(=O)(=O)NCC2CCC(C(=O)NCc3ccccc3Cl)CC2)cc1 (configuration not stated)	1	-5	-3	-9	0
O=C1NC(=S)N(C(=O)c2ccc(F)cc2)/C1=C/c1ccccc1	80*	-8	-2	9	20
Cc1ccccc1Nc1nnc(SCc2cc(=O)n3ccsc3n2)s1	5	-54*	8	8	0
COCCOc1ccc(C(F)(F)F)cc1NC(=O)COC(=O)c1cc[n+]([O-])cc1	6	-17	-4	13	0
COc1cc(OC)c(OC)cc1/C=C/c1nc2cc3ccccc3cc2c(=O)n1-c1ccc(Cl)cc1	23	-2	-3	-3	8
Cc1ccc(/C=N/NC(=O)Cn2cncn2)cc1	1	3	0	6	1
O=[N+]([O-])c1cncc([N+](=O)[O-])c1Nc1cccc(O)c1	1	6	-3	-2	3
O=C(/C=C/c1ccc(Br)o1)Nc1nnc(C2CC2)s1	1	7	-4	-5	1
Cc1ccc(S(=O)(=O)N2CCOC23CCN(C(=O)c2ccc(Cl)cc2Cl)CC3)cc1	22	-24	-4	32*	1
Cc1cn2c(=O)cc(COc3ccc(NC(=O)c4cccc(F)c4)cc3)nc2s1	1	-41*	-6	10	-2
CCCCSC1=N/C(=C/c2ccsc2)C(=O)N1c1ccccc1	16	-45*	-13	-8	2
O=C(c1cc([N+](=O)[O-])ccc1N1CCOCC1)N1CCOCC1	1	-42*	2	8	0
N#Cc1nc(Nc2cc(F)cc(F)c2)c2ncn(C3CCCC3)c2n1	3	1	3	2	1
O=C(O)Cn1c(=O)n(Cc2ccccc2)c2ccccc21	4	-10	-6	0	0
CN(C)c1ccc(-c2nc3ccccc3n2C)cc1	2	-14	-8	-2	0
CN(C)S(=O)(=O)Oc1ccc(C(=O)Nc2cccc(Cl)c2)cc1	24	-47*	-7	5	-1
Cc1cccc(Cn2c(=O)n(CC3CCC(C(=O)NC(C)C)CC3)c(=O)c3sccc32)c1 (configuration not stated)	2	4	-5	3	0
Cc1ccccc1-n1c(C)nnc1SCc1nc2ccccc2s1	1	-4	-4	-3	0
Cc1ccc(NC(=S)NNC(=O)Cn2nc([N+](=O)[O-])cc2C)cc1	2	-5	-7	2	0
CCOC(=O)N1CCN(C(=O)c2cccc(NC(=O)c3ccco3)c2)CC1	3	-63*	-7	-2	1
COc1cc(C(=O)Nc2ccc3c(c2)C(=O)c2ccccc2C3=O)cc(OC)c1OC	4	-50*	-7	5	-1
CCN(C(=O)Cn1nc(Cc2cccnc2)c2ccccc2c1=O)c1cc(C)ccc1C	0	-2	2	-5	0
CCOc1ccc(NC(=O)c2cc3cc(C)ccc3n2C)cc1	-1	-56*	2	-1	1
Oc1ccccc1-c1cc(C(F)(F)C(F)F)[nH]n1	10	-12	-3	-7	1
SMILES	D1 agonist	D1 antagonist	D1 potentiator	TRHR enhancer	TRHR agonist
COc1ccc(NS(=O)(=O)c2ccc3[nH]c4c(c3c2)CCCCC4)cc1	6	-4	5	-2	-1
CC1=Nc2cc(C(=O)NC3CCCCC3)ccc2Sc2ccc(Cl)cc21	3	10	2	3	0
CCN(CC)CCNC(=O)CCc1c(C)nc2c(c(C)nn2-c2ccc(C)cc2)c1C	17	3	-16	30*	-1
COc1ccc(-c2nc(/C=C3\C(C)=Nc4ccccc43)c(O)o2)cc1	33*	-15	-5	2	8
COc1ccc(CN2CCC(CO)(CCOc3ccccc3)CC2)c(OC)c1C	66*	-31*	-5	2	2
O=S(=O)(NCCSc1nc2ccccc2o1)c1ccccc1	7	-33*	-3	3	-1
COc1ccc(NC(=O)C2=CC(c3ccc(C)cc3)=NS(=O)(=O)N2C)cc1	18	-33*	0	-2	-1
O=C1C2CCCCN2C(=O)N1CCCCN1CCN(c2ccc(F)cc2)CC1 (configuration not stated)	-1	-19	-25	4	0
O=C(Nc1nnc(/C=C/c2ccccc2)s1)c1ccco1	1	4	-8	34*	0
Cc1c(O)ccc(NS(=O)(=O)c2ccccc2)c1C	1	-36*	-4	-1	0
COc1cc(/C=C/C(=O)c2ccc3c(c2)OCO3)cc(Cl)c1O	246*	-22	.	22	197*
CC(C)OC(=O)NCCOC(=O)Nc1ccc(Cl)c(Cl)c1	9	-40*	-3	-14	3
CCC1(c2ccc(F)cc2)NC(=O)N(CC(=O)c2cc(C)n(C3CC3)c2C)C1=O (configuration not stated)	41*	-3	-2	-7	8
CCOC(=O)c1cccc(NC(=O)c2ncoc2-c2ccco2)c1	16	-39*	-1	4	-1
O=C1/C(=C/c2ccc(O)c(O)c2)Oc2cc(O)ccc21	46*	12	-6	-4	11
COc1ccc(OCc2ccc(-c3nc(C#N)c(NCc4cccnc4)o3)o2)cc1	7	-16	-1	1	0
CCOc1ccccc1C(=O)N(Cc1ccco1)Cc1ccccc1F	3	-16	2	-6	-1
CCc1ccc(CNC(=O)c2nn(-c3ccc(C)c(C)c3)nc2CO)cc1	7	1	-2	1	3
Cc1ccccc1S(=O)(=O)N1CCN(S(=O)(=O)c2ccc3c(c2)OCCO3)CC1	4	-12	3	2	0
O=C(COc1ccc(Cl)cc1)N1CCN(c2ccc([N+](=O)[O-])c(N3CCCCC3)c2)CC1	3	-31*	-2	0	0
Cc1cc(OCC(=O)OCC(=O)NC2CCCCC2C)ccc1Cl (configuration not stated)	5	-32*	-8	0	0
COc1cc(C2NC(=O)NC(c3ccccc3)=C2C(C)=O)cc(Cl)c1OCC(=O)O (configuration not stated)	-2	38	2	33*	0
COc1ccc(C2CC(c3ccc4ccccc4c3)=NN2C(=O)CNC2CCCCC2)cc1 (configuration not stated)	32*	17	1	5	0
